Screening data deposited in PubChem by Broad Institute.
Pf Dd2 inh: inhibitors of Plasmodium falciparum Dd2 growth; P. falciparum Dd2 growth, SYBR Green, 72 h; hits give low values; activity change, % at 10 µM; 94,000 compounds, 2.3% hits; in the data active = activity change below about -80%; inconclusive = no clear call, values can overlap the other calls
C diff HTS: C. difficile growth inhibition; Clostridium difficile clinical isolate growth, OD600, 24 h; hits give low values; 86,000 compounds, 0.25% hits; growth activity, negative = inhibition, % at 16 µg/mL (by protocol);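 active = mean growth activity at or below -80% and every replicate also at or below -80%; inconclusive = mean at or below -80% but some replicate above -80%; inactive = mean growth activity above -80%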
T cruzi growth-1: inhibitors of T. cruzi proliferation. T. cruzi beta-gal in NIH3T3, GalScreen luminescence, 90 h. inhibition, % at 8.34 µM. 77,000 compounds, 5.9% hits. AID 624255;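 active = mean inhibition above about 93%, with at least 55% of replicates each passing it, limit read from the data, passing the limit was not always enough; inconclusive = only one of those two conditions holds; inactive = neither condition holds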
T cruzi growth-2: inhibitors of T. cruzi proliferation; inhibition, % at 8.35 µM; AID 651739; T. cruzi beta-gal in NIH3T3, GalScreen luminescence, 90 h; shares compounds with T cruzi growth-1; 5,600 compounds, 72% hits;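 active = mean replicate inhibition above about 95% and at least 55% of replicates individually reaching it, limit read from the data; inconclusive = only one of the two criteria is met; inactive = neither criterion is met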
T cruzi growth-3: blocks T. cruzi growth in NIH3T3 host cells; shares compounds with T cruzi growth-1; T. cruzi beta-gal in NIH3T3, GalScreen luminescence, 90 h; inhibition, % at 2.09 µM; 5,600 compounds, 21% hits;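 active = mean inhibition above about 95%, with at least 55% of replicates also reaching it, limit read from the data; inconclusive = meets just one of the two conditions; inactive = meets neither condition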
3T3 cytotox: NIH/3T3 (mouse) viability loss; shares compounds with T cruzi growth-1; NIH/3T3 viability, CellTiter-Glo ATP luminescence, 90 h; cytotoxicity (signal decrease), % at 8.35 µM; 5,600 compounds, 14% hits;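 active = mean signal decrease across replicates above about 35% based on untreated-well scatter, with enough replicates individually passing, limit read from the data; inconclusive = no rule stated though some were filed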
NIH3T3 tox 2: cytotoxicity in mouse NIH/3T3 fibroblasts. shares compounds with T cruzi growth-1. NIH/3T3 viability, CellTiter-Glo ATP luminescence, 90 h. inhibition, % at 24.9 µM. 5,600 compounds, 56% hits;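 active = mean loss of cell viability signal at or above a set limit, and enough replicates individually reaching it; inconclusive = meets only the mean limit or only the replicate share; inactive = meets neither condition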
Of the large screens only hits and unclear results are named; the others gave an inactive call (follow-up assays come after a bar, where shown). Most compounds without a hit are left out; they make up all but 6.7% or so of the library.

Cc1noc(C)c1NC(=O)Nc1ccc2c(c1)C(=O)N([C@H](C)CO)C[C@H](C)[C@H](CN(C)Cc1ccc(C(F)(F)F)cc1)OCCCC[C@H](C)O2	none
CS(=O)(=O)Nc1ccc2c(c1)[C@H]1C[C@@H](CC(=O)NCc3ccccc3F)O[C@H](CO)[C@H]1O2	none
Cc1ccc(S(=O)(=O)N2CC[C@@H]3[C@H](CO)Nc4ccc(C#Cc5cccc(F)c5)cc4[C@@H]32)cc1	none
CO[C@@H]1CN(C)C(=O)c2ccc(NC(=O)c3cnccn3)cc2OC[C@@H](C)N(CCc2ccccc2)C[C@H]1C	none (no result: C diff HTS)
C[C@@H]1CN([C@H](C)CO)C(=O)c2cccc(NC(=O)C3CCCCC3)c2O[C@H]1CN(C)C(=O)Nc1ccc(F)cc1	none
CCCNC(=O)N1C[C@H](O)COC[C@@H]2O[C@H](CC(=O)NCc3ccc(Cl)c(Cl)c3)CC[C@H]21	none
Cc1ccc(S(=O)(=O)N(C)C[C@H]2OCCCC[C@@H](C)Oc3ccc(NS(C)(=O)=O)cc3C(=O)N([C@@H](C)CO)C[C@@H]2C)cc1	none
COc1ccc(S(=O)(=O)N(C)C[C@@H]2OCCCC[C@H](C)Oc3ccc(NC(=O)Nc4ccccc4)cc3C(=O)N([C@H](C)CO)C[C@@H]2C)cc1	T cruzi growth-1 110 | T cruzi growth-2 106 | T cruzi growth-3 inactive | 3T3 cytotox inactive | NIH3T3 tox 2 inactive
CC(C)CC#Cc1ccc2c(c1)O[C@H](CN(C)C(=O)C1CCCCC1)[C@H](C)CN([C@@H](C)CO)S2(=O)=O	T cruzi growth-1 112 | T cruzi growth-2 102 | T cruzi growth-3 103 | 3T3 cytotox inactive | NIH3T3 tox 2 104
CN1c2ccc(-c3ccc(F)cc3)cc2[C@H]2[C@H](CCN2C(=O)c2cccnc2)[C@@H]1CO	none
COc1ccc(S(=O)(=O)N[C@@H]2CC[C@H](CC(=O)N3CCN(c4ccccc4)CC3)O[C@@H]2CO)cc1	none
Cc1ccc(-c2ccc3c(c2)O[C@H](CN(C)Cc2cccnc2)[C@@H](C)CN([C@@H](C)CO)S3(=O)=O)cc1	Pf Dd2 inh -83, T cruzi growth-1 119 | T cruzi growth-2 106 | T cruzi growth-3 97 | 3T3 cytotox 50 | NIH3T3 tox 2 105
CC=Cc1ccc2n(c1=O)C[C@@H]1[C@@H](CO)[C@H](C(=O)NCc3ccccc3F)N(CC)[C@H]21 (mixture of isomers)	none
Cc1ccccc1S(=O)(=O)N1CC[C@@H]2[C@@H](CO)Nc3ccc(-c4cccc(F)c4)cc3[C@@H]21	T cruzi growth-1 97.6 | T cruzi growth-2 104.2 | T cruzi growth-3 111.6 | 3T3 cytotox 59.5 | NIH3T3 tox 2 105.7
CCCNC(=O)N[C@H]1C=C[C@@H](CC(=O)NC2CCC2)O[C@@H]1CO	none (no result: T cruzi growth-1)
C/C=C/c1ccc([C@H]2[C@@H](C#N)N(S(=O)(=O)c3cccc(F)c3)[C@H]2CO)cc1	none
Cc1ccccc1S(=O)(=O)N1CC[C@@H]2[C@H](CO)Nc3ccc(-c4ccccc4)cc3[C@@H]21	T cruzi growth-1 106.9 | T cruzi growth-2 102.0 | T cruzi growth-3 inconclusive | 3T3 cytotox inactive | NIH3T3 tox 2 103.9
CN1C(=O)c2cc(NC(=O)c3ccc(C(F)(F)F)cc3)ccc2OC[C@@H]2O[C@@H](CC(=O)NC3Cc4ccccc4C3)CC[C@@H]21	none (no result: C diff HTS)
O=C(C[C@H]1CC[C@@H]2[C@H](COC[C@H](O)CN2C(=O)Nc2ccc(Cl)c(Cl)c2)O1)NCc1ccc(Cl)c(Cl)c1	T cruzi growth-1 105.9 (no result: C diff HTS) | T cruzi growth-2 95.8 | T cruzi growth-3 inactive | 3T3 cytotox inactive | NIH3T3 tox 2 104.1
O=C(Nc1ccc2c(c1)OCO2)N[C@@H]1CC[C@H](CCNC(=O)C2CCCCC2)O[C@H]1CO	none (no result: T cruzi growth-1)
C[C@@H]1CCCCO[C@@H](CN(C)C(=O)Nc2ccc3c(c2)OCO3)[C@@H](C)CN([C@H](C)CO)C(=O)c2cc(NS(=O)(=O)c3ccccc3)ccc2O1	none
C[C@H](CO)N1C[C@H](C)[C@H](CN(C)C(=O)Cc2cccnc2)Oc2ncc(-c3ccccc3)cc2C1=O	none (no result: C diff HTS)
C[C@H]1CN([C@@H](C)CO)S(=O)(=O)c2ccc(-c3ccncc3)cc2O[C@@H]1CN(C)Cc1ccccc1	none
C[C@@H]1CN([C@H](C)CO)C(=O)c2cc(-c3ccccc3F)cnc2O[C@@H]1CN(C)Cc1cccc(C(=O)O)c1	none
C[C@@H]1CN([C@@H](C)CO)C(=O)c2cc(Br)cnc2O[C@@H]1CN(C)C(=O)c1ccccc1F	none
O=C(Cc1ccncc1)N1CC[C@@H]2[C@H](CO)Nc3ccc(-c4ccccc4F)cc3[C@@H]21	T cruzi growth-1 112 | T cruzi growth-2 107 | T cruzi growth-3 inactive | 3T3 cytotox inactive | NIH3T3 tox 2 inconclusive
O=C(C[C@H]1C=C[C@@H](NC(=O)c2ccc(F)cc2)[C@H](CO)O1)NCCc1ccncc1	none (no result: C diff HTS)
OC[C@H]1[C@@H](c2ccc(/C=C/c3ccccc3)cc2)[C@@H]2CN(Cc3cncnc3)CCCCN12	T cruzi growth-1 102.3 | T cruzi growth-2 106.5 | T cruzi growth-3 inactive | 3T3 cytotox inactive | NIH3T3 tox 2 104.6
CCCNC(=O)Nc1ccc2c(c1)OC[C@H](C)N(Cc1ccccc1)C[C@H](C)[C@@H](OC)CN(C)C2=O	none (no result: T cruzi growth-1)
CCc1csc(N2[C@H](C#N)[C@@H](c3ccc(-c4ccc(F)cc4)cc3)[C@@H]2CO)n1	none
C=CCOC(=O)[C@H]1[C@@H]2C(=O)O[C@@H](c3ccccc3)[C@@H](c3ccccc3)N2[C@@H](c2ccc(OCCOC(=O)[C@@H]3C[C@@H]4C(=O)N[C@@H](CC(C)C)C(=O)N4[C@@H]3c3ccc(O)cc3)cc2)[C@]12C(=O)Nc1ccc(I)cc12	none (no result: Pf Dd2 inh, T cruzi growth-1)
CC(=O)N1CCCCN2[C@H](CO)[C@@H](c3ccc(C#Cc4ccccc4F)cc3)[C@H]2C1	T cruzi growth-1 103 | T cruzi growth-2 inactive | T cruzi growth-3 inactive | 3T3 cytotox 46 | NIH3T3 tox 2 104
C[C@H](CO)N1C[C@H](C)[C@@H](CN(C)Cc2cncnc2)Oc2cc(-c3ccncc3)ccc2S1(=O)=O	T cruzi growth-1 101 | T cruzi growth-2 104 | T cruzi growth-3 inconclusive | 3T3 cytotox inactive | NIH3T3 tox 2 41
CC(C)(O)C#Cc1ccc([C@H]2[C@H]3CN(C(=O)c4cccc(F)c4)CCCCN3[C@H]2CO)cc1	none
